Assay results as given in PMC5540273 (PLoS ONE, 2017).

Columns and labels:
Details in all cases: concentration: 1 μM,replicates: in singlicate; n = 1
[1] = system: JAK1(JH2domain-pseudokinase)
[2] = system: JAK2(JH1domain-catalytic)
[3] = system: JAK3(JH1domain-catalytic)
JNK1 = system: T1, JNK1
T1 construct: gene MAPK8

JNK2 = system: T2, JNK2
T2 construct: gene MAPK9

JNK3 = system: T3, JNK3
T3 construct: gene MAPK10

KIT-autoinhibited = system: KIT-autoinhibited
KIT = system: KIT
LATS1 = system: LATS1
LATS2 = system: LATS2
LCK = system: LCK
LIMK1 = system: LIMK1
LIMK2 = system: LIMK2
LKB1 = system: T4, LKB1
T4 construct: gene STK11

LOK = system: T5, LOK
T5 construct: gene STK10

LRRK2 = system: LRRK2
LTK = system: LTK
LYN = system: LYN
LZK = system: T6, LZK
T6 construct: gene MAP3K13

MAK = system: MAK
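Further: KINOMEscan kinase panel screen.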

SMILES | %Inh [1] [%] | %Inh [2] [%] | %Inh [3] [%] | %Inh (JNK1) [%] | %Inh (JNK2) [%] | %Inh (JNK3) [%] | %Inh (KIT-autoinhibited) [%] | %Inh (KIT) [%] | %Inh (LATS1) [%] | %Inh (LATS2) [%] | %Inh (LCK) [%] | %Inh (LIMK1) [%] | %Inh (LIMK2) [%] | %Inh (LKB1) [%] | %Inh (LOK) [%] | %Inh (LRRK2) [%] | %Inh (LTK) [%] | %Inh (LYN) [%] | %Inh (LZK) [%] | %Inh (MAK) [%]
COc1cc(Nc2nccc(N3CCC(NC(=O)c4cccc(C#N)c4)C3)n2)cc(OC)c1OC (centres unmarked) [GSK1379751] | 2 | 98 | 22 | 30 | 15 | 33 | 0 | 43 | 0 | 0 | 0 | 92.6 | 17 | 0 | 0 | 0 | 2 | 0 | 33 | 7
O=C(NOCC1CC1)c1cc(Br)c(F)c(F)c1Nc1ccc(I)cc1Cl | 39 | 0 | 0 | 12 | 0 | 0 | 0 | 13 | 14 | 0 | 0 | 0 | 0 | 7 | 2 | 0 | 0 | 9 | 9 | 37
CS(=O)c1ccc(-c2coc3ccc(-c4n[nH]c(=O)o4)cc23)cc1 (centres unmarked) | 3 | 23 | 23 | 23 | 20 | 16 | 0 | 0 | 11 | 21 | 0 | 0 | 0 | 16 | 99.7 | 13 | 0 | 16 | 2 | 0
Cl.Nc1n[nH]c2cc(-c3ccccn3)ccc12 [GSK2189892] | 14 | 31 | 0 | 0 | 0 | 0 | 0 | 4 | 0 | 9 | 12 | 0 | 0 | 12 | 0 | 0 | 0 | 0 | 0 | 29
Nc1nccc(-c2ccc3c(N)n[nH]c3c2)n1 [GSK1034945] | 29 | 17 | 14 | 20 | 10 | 0 | 0 | 6 | 0 | 0 | 0 | 0 | 12 | 4 | 0 | 0 | 8 | 0 | 0 | 81
Cc1cccc(-c2nc(Nc3ccncc3)c3sccc3n2)n1 [GW869641] | 90.2 | 67 | 57 | 46 | 85 | 94.6 | 21 | 22 | 11 | 33 | 20 | 11 | 5 | 0 | 79 | 0 | 35 | 18 | 4 | 0
CCn1c(-c2nonc2N)nc2cncc(Br)c21 [SB-738004] | 0 | 34 | 62 | 0 | 0 | 2 | 55 | 32 | 0 | 79 | 0 | 0 | 5 | 19 | 9 | 45 | 0 | 13 | 41 | 28
CNC(=O)c1ccccc1Nc1nc(Nc2cccc(CS(C)(=O)=O)c2)ncc1C.O=CO [GSK1520489] | 97.8 | 98.7 | 99.9 | 99.9 | 99.7 | 99.9 | 62 | 97.8 | 71 | 69 | 99.8 | 47 | 0 | 0 | 99.8 | 90 | 89 | 95.1 | 97.3 | 0
C[C@@H](Oc1cc(-n2cnc3ccc(-c4ccncc4)cc32)sc1C(N)=O)c1ccccc1Cl [GSK483724] | 0 | 19 | 0 | 45 | 27 | 18 | 6 | 36 | 3 | 54 | 40 | 20 | 0 | 0 | 92.2 | 8 | 25 | 0 | 0 | 29
CSc1nccc(-c2c(-c3ccc(F)cc3)ncn2CCCN2CCOCC2)n1.Cl [SB-217146] | 40 | 39 | 0 | 10 | 45 | 34 | 32 | 0 | 0 | 0 | 0 | 3 | 0 | 0 | 8 | 0 | 4 | 0 | 0 | 0
